About 6,500 targets were measured; listed, in parts, are those with a hit and a random draw of the rest. About 2% of all pairs of compound and target were hits.
What follows are targets tested with COC(=O)C#Cc1ccccc1 [methyl 3-phenylpropiolate] (assay: log2 ratio of iodoacetamide-alkyne labeling of the cysteine site, DMSO over compound (competition); higher = stronger covalent engagement of the cysteine by the compound, active = 1 or more). Details: 500 µM; treatment time 1 h; system: HEK293T cell lysate.
In short: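 HEK293T lysate (2 mg/mL) was incubated with electrophile (500 µM) or vehicle for 1 h at ambient temperature and then with iodoacetamide alkyne for 1 h. Labelled proteins were clicked to sCIP-TMT reagents, pooled, digested, enriched on streptavidin and measured by Orbitrap Eclipse LC-MS/MS with FAIMS, with FragPipe quantification. The per-cysteine log2 competition ratio is mean control-channel reporter intensity over mean compound-channel reporter intensity. Across three replicates with duplicate channels, cysteines quantified in only one replicate were excluded.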

UniProt Q02241, sequence (Q02241 whole entry, looked up): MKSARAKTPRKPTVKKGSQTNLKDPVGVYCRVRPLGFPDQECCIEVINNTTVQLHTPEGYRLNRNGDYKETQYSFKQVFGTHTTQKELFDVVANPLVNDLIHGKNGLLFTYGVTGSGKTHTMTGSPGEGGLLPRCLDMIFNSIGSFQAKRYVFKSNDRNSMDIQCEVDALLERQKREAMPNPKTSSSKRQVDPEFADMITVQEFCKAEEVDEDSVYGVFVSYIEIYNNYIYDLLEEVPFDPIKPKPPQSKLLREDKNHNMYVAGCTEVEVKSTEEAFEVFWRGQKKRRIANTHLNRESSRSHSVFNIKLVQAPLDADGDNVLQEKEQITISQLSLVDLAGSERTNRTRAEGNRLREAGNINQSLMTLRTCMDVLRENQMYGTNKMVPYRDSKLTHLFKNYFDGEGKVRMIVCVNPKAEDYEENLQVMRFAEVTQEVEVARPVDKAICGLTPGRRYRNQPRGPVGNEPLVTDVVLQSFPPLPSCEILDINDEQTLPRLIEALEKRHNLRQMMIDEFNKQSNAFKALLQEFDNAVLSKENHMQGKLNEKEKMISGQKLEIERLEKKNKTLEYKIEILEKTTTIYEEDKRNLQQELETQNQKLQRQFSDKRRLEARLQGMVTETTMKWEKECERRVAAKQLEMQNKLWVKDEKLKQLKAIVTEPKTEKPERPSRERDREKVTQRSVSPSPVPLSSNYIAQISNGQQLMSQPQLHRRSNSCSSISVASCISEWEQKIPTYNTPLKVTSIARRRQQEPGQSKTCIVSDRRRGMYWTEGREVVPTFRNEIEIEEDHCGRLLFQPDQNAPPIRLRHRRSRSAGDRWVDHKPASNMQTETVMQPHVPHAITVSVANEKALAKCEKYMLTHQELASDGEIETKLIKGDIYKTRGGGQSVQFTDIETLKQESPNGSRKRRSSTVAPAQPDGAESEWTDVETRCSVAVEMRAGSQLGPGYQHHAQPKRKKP
UniProt Q14C86, sequence (Q14C86 whole entry, looked up): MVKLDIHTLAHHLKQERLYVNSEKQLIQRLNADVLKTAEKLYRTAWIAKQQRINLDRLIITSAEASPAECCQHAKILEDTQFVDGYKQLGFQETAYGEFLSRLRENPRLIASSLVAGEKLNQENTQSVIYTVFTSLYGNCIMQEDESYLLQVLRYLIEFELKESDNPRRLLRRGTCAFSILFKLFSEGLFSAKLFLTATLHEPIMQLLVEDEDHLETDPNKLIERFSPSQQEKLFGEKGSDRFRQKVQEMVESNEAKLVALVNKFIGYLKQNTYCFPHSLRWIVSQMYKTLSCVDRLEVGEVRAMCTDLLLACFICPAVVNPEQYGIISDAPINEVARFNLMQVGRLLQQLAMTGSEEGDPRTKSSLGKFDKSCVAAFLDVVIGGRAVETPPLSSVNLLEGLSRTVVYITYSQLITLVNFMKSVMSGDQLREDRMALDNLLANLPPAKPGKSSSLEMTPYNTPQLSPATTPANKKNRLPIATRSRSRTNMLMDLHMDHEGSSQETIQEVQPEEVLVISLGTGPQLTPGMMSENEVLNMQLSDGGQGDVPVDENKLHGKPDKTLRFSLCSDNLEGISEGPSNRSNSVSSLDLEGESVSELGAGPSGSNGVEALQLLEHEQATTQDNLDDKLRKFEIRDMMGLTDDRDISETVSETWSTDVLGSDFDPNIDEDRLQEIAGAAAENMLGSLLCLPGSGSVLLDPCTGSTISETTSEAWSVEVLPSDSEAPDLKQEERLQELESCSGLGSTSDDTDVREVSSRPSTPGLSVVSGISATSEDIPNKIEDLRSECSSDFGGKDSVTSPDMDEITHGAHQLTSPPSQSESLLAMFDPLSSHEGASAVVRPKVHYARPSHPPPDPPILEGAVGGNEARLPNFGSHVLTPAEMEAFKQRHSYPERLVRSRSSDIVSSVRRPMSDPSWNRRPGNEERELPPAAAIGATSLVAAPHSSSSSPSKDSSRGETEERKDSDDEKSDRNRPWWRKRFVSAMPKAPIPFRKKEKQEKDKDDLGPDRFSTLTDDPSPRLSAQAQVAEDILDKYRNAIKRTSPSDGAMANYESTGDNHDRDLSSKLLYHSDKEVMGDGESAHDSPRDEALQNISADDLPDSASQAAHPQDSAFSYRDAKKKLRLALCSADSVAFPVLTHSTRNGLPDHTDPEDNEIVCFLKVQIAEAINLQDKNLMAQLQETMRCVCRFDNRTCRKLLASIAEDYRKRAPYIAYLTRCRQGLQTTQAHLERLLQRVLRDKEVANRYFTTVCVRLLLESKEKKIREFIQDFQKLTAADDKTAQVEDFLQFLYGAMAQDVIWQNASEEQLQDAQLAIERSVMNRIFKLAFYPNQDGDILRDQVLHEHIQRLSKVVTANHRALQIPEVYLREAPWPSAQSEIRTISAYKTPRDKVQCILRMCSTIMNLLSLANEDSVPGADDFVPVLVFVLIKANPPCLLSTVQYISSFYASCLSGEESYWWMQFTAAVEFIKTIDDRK
UniProt Q53H80, sequence (Q53H80 whole entry): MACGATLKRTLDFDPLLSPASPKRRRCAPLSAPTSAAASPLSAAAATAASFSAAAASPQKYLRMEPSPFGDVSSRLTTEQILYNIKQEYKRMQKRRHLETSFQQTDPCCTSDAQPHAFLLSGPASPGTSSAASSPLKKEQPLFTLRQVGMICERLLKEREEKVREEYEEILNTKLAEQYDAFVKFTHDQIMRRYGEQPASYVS
UniProt Q15102, sequence (Q15102 whole entry, looked up): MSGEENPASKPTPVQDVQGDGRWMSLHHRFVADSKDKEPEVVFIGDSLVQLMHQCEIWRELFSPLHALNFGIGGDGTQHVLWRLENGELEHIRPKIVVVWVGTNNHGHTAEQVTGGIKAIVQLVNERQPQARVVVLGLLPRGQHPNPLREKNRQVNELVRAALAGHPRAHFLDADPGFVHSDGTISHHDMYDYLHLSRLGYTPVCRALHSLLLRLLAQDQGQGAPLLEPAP
UniProt Q01581, sequence (Q01581 whole entry, looked up): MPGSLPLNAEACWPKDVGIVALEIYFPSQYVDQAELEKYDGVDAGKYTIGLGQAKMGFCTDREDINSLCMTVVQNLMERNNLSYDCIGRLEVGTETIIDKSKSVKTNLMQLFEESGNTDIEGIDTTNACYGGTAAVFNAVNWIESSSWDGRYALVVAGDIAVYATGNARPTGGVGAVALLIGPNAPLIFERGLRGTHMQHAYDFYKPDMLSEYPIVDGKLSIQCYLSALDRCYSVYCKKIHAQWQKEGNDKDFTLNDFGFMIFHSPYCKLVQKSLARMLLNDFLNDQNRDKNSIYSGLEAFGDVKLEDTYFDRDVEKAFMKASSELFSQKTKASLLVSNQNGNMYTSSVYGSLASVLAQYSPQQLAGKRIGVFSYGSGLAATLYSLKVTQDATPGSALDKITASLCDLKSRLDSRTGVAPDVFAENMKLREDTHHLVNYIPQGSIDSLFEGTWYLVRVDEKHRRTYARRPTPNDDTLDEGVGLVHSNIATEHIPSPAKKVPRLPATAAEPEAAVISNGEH
UniProt Q15459, sequence (Q15459 whole entry): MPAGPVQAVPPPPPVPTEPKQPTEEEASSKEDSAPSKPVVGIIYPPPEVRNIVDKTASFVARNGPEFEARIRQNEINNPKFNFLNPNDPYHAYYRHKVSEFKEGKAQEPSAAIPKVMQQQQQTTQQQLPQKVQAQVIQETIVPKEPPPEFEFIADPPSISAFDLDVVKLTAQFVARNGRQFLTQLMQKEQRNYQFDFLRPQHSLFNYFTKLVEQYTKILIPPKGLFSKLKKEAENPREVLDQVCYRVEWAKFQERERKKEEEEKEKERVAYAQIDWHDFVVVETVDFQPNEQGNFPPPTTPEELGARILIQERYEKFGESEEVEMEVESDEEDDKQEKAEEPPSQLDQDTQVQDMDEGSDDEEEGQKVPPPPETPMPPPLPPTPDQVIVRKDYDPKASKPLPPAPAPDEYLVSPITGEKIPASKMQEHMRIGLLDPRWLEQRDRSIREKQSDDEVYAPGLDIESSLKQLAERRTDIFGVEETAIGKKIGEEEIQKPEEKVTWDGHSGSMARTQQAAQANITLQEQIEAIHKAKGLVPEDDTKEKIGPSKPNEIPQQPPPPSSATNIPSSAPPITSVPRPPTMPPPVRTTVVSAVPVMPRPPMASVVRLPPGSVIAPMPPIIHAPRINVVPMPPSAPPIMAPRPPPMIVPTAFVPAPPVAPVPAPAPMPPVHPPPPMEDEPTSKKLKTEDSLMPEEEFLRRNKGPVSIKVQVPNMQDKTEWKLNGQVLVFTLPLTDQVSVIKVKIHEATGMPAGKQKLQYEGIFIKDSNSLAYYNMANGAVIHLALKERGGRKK
UniProt Q13838, sequence (Q13838 whole entry, looked up): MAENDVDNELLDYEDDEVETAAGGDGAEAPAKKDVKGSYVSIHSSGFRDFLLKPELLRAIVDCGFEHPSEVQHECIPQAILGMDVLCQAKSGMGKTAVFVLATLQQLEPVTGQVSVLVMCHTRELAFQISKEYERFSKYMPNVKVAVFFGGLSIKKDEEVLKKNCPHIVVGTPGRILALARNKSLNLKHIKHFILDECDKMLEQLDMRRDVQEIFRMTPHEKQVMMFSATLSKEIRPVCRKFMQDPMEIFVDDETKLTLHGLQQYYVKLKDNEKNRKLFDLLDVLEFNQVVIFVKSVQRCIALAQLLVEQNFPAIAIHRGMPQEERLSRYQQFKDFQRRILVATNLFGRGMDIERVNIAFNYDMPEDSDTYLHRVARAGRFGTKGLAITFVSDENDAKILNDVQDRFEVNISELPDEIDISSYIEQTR
UniProt Q13642, sequence (Q13642 whole entry, looked up): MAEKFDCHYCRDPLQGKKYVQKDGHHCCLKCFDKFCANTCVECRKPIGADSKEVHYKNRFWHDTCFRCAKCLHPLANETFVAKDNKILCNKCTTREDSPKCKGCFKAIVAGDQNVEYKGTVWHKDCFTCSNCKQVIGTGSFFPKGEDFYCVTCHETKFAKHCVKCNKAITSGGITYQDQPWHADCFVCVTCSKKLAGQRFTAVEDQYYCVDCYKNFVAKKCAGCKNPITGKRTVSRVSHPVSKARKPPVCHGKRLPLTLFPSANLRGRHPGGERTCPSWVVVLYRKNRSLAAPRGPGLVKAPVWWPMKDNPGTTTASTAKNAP

log2 ratio of iodoacetamide-alkyne labeling, inactive:
PAFAH1B3 C55 (UniProt Q15102) 0.0597, SF3A1 C244 (UniProt Q15459) 0.0803, ILK C422 (UniProt Q13418) 0.358, HMGCS1 C86 (UniProt Q01581) 0.0742, FHL1 C191 (UniProt Q13642) -0.117, UniProt Q00341_C948 0.167, USP14 C415 (UniProt P54578) -0.369, MIA3 C1513 (UniProt Q5JRA6) 0.31, GAPVD1 C568 (UniProt Q14C86) 0.475, PPP5C C11 (UniProt P53041) 0.16, DDX39B C198 (UniProt Q13838) -0.129, C5orf22 C195 (UniProt Q49AR2) 0.458, UniProt P84103_C6 0.422, UniProt Q02040_C542 0.763, NUMA1 C375 (UniProt Q14980) -0.109, KIF23 C42 (UniProt Q02241) 0.234, TSR1 C329 (UniProt Q2NL82) 0.425, SF3A3 C103 (UniProt Q12874) 0.188

log2 ratio of iodoacetamide-alkyne labeling, active:
SUZ12 C325 (UniProt Q15022) 1.07, AKIRIN2 C3 (UniProt Q53H80) 1.11, UniProt P62280_C60 2.21, NUBP1 C22 (UniProt P53384) 2.24, ILK C346 (UniProt Q13418) 1.8

From the supplement of paper PMC11006884
